High-throughput results deposited in PubChem by several laboratories.
CRFBP-R2 agonist: agonists of CRF-BP/CRF-R2 complex, primary screen, cell-based, HEK293, calcium dye fluorescence, uHTS; hit rate 0.46% among 350,000; activation, % at 13.2 µM; calcium dye fluorescence (FLIPR); percent of saturating CRF peptide response;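 active means activation of at least 50%, plus an integration ratio under a set limit after plate pattern correction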
IDE inh: human IDE inhibitors in live cells, primary screen, fluorescence polarization, HEK cells, FAbetaB substrate. Insulin-degrading enzyme (Homo sapiens), P14735. FAbetaB cleavage. inhibition, % at 5.59 µM. hit rate 0.41% among 320,000;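 active means percent inhibition above the average of all tested compounds plus 3 SD, set per screening campaign, cut at about 16% in these data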;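 further: IDE supplied by intact live HEK cells; FP after avidin binding of uncleaved biotin substrate so inhibition keeps polarization high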
IDE cell activ: human IDE activators in live cells, primary screen, fluorescence polarization, HEK cells, FAbeta-B substrate; Insulin-degrading enzyme (Homo sapiens), P14735; FAbeta-B cleavage; 0% vehicle, 100% cell-free pure enzyme wells; activation, % at 5.96 µM; hit rate 0.073% among 340,000; AID 493087, 2011;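 active means activation above the mean of all tested compounds plus 3 SD, set per screening campaign, cut at about 17% in these data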
CRFR2-BP antag: antagonists of CRF-BP/CRF-R2 complex, primary screen, cell-based, HEK293, calcium dye fluorescence, uHTS; hit rate 0.59% among 350,000; AID 588475, 2011; inhibition, % at 11.8 µM; CRF-induced calcium fluorescence;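 active means inhibition of the ligand-induced calcium signal above about 50% at the single tested concentration, limit read from the data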
TPT1 inhibitor: Candida albicans TPT1 enzyme inhibitors, primary screen, biochemical, fluorescence polarization; inhibition, % at 5 µM; hit rate 0.81% among 300,000; tRNA 2'-phosphotransferase TPT1 (Candida albicans SC5314); recombinant caTPT1, FP RNA substrate dephosphorylation;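 active means inhibition above the mean of all tested compounds plus 3 SD, set per screening campaign, cut at about 24% in these data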
Myeloid diff 2: induction of myeloid progenitor differentiation, primary screen, cell-based, flow cytometry, MLPCN library; ER-HoxA9 myeloid progenitors, lysozyme-GFP differentiation; calls only at 10 µM; hit rate 1% among 360,000; AID 624256, 2012;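 active means normalized GFP-positive differentiation at or above the plate's own cutoff, the solvent-only control mean plus 3 SD; inconclusive means no clear call, values can overlap the other calls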;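 further: cells exposed to compound for four days before flow analysis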
Large screens that a line does not name were inactive; ! = a repeat was not active. The list is not random: actives were taken first. Their share in the collection is about 2.6%.

COc1ccc(C2=CC3=C(Br)C(=O)C(C)(OC(=O)c4ccco4)C(=O)C3=CO2)cc1 (centres undefined)	Myeloid diff 2 active
CCCCNC(=O)Oc1c(Br)cc2sc(=O)oc2c1Br	none (no result: CRFBP-R2 agonist, IDE cell activ, CRFR2-BP antag, Myeloid diff 2)
COc1ccc(CCn2c(C)cc(C(=O)CCl)c2C)cc1OC	none
COCC(=O)N(C)[C@H]1C[C@H]2c3cc(N4CCN(C)CC4)ccc3CCN2C(=O)[C@H]1[C@H](C)O	CRFR2-BP antag 111.1 (no result: IDE inh, TPT1 inhibitor)
O=C(NCCc1cccnc1)C1CCC(=O)N(Cc2ccc(Cl)cc2)C1 (centres undefined)	CRFR2-BP antag 104 (no result: IDE inh, TPT1 inhibitor)
O=C(COC(=O)c1ccc([N+](=O)[O-])s1)NCc1ccccc1	none
O=C(Cc1ccc(Cl)cc1)NCCc1ccc(F)cc1	none (no result: IDE cell activ)
O=C(Nc1ccc(SC(F)F)cc1)c1ccc2c(=O)n3c(nc2c1)CCC3	CRFBP-R2 agonist 74.0 (no result: TPT1 inhibitor)
CC(C)(C)c1ccc(C(=O)N2CCC(=O)N(C(CO)Cc3ccccc3)CC2)cc1 (centres undefined)	CRFBP-R2 agonist 50.9
COc1ccccc1NC(=O)C(=O)N/N=C/c1ccc([N+](=O)[O-])s1	Myeloid diff 2 active (no result: IDE inh, TPT1 inhibitor)
CC1(C)Cc2c(C#N)c(NC3CCCCC3)nc(-c3ccco3)c2CO1	none (no result: CRFBP-R2 agonist, CRFR2-BP antag)
CN(C)c1ccc(C(=O)NNC(=O)c2ccc(Cl)cc2)cc1	CRFR2-BP antag 68 (no result: IDE cell activ)
c1ccc(-c2cc(-c3ccccc3)n3ncnc3n2)cc1	none
Cc1cc(C(=O)N/N=C/c2ccc([N+](=O)[O-])s2)c2ccccc2n1	Myeloid diff 2 active
CN(C)c1nc(N)ncc1-c1ccc(Oc2ccccc2)cc1	none
CC1OC(OC2C(CO)OC(OCC3OC(OC(=O)[C@@]45CCC(C)(C)C[C@@H]4C4=CC[C@@H]6[C@@]7(C)CCC(OC8OCC(O)C(O)C8OC8OC(C)C(O)C(O)C8O)[C@@](C)(CO)C7CC[C@@]6(C)[C@]4(C)CC5)C(O)C(O)C3O)C(O)C2O)C(O)C(O)C1O (some centres undefined)	none (no result: IDE inh, TPT1 inhibitor)
O=C(NCCc1cccc(C(F)(F)F)c1)C1CCC(=O)N(CCc2cccc(F)c2)C1 (centres undefined)	none
COC(=O)Cc1ccc(NC(=S)NCCC(C)C)cc1	CRFR2-BP antag 87.6
COc1ccc(NS(=O)(=O)c2cc([N+](=O)[O-])ccc2N/N=C/c2c(C)[nH]c3ccccc23)cc1	CRFBP-R2 agonist 51, Myeloid diff 2 active (no result: IDE inh, TPT1 inhibitor)
CCCc1nnc(NC(=O)CCC(=O)N2CCN(Cc3cc(Cl)ccc3OC)CC2)s1	none
COC(=O)NN1C(=O)C(c2ccccc2)=C(c2ccc(Cl)cc2)C1=O	CRFR2-BP antag 51
CC(Oc1ccc(Br)cc1)C(=O)Nc1ccc(S(=O)(=O)NC2=NCCCCC2)cc1 (centres undefined)	CRFBP-R2 agonist 81.3 (no result: IDE inh, TPT1 inhibitor)
CC#CCN1c2ccccc2[C@]23C[C@@H](C(=O)OC)N(C(=O)C4CCC4)C2=NC(C(=O)OC)=C(C(=O)OC)[C@H]13	none
CN(C)C(=O)COC(=O)[C@H](Cc1ccccc1)NC(=O)c1ccco1	CRFBP-R2 agonist 107
O=[N+]([O-])c1ccc(C[n+]2cccc3ccc4cccnc4c32)cc1	none
CC(C)(C)c1ccc(Oc2ccc(N)cn2)cc1	Myeloid diff 2 active (no result: IDE cell activ)
CC(=O)C1=C(O)C(=O)N(CCCn2ccnc2)C1c1ccc(Br)cc1 (centres undefined)	Myeloid diff 2 active
CC(C)(C)c1ccc(OCC(=O)Nc2ccncc2)cc1	none
COc1ccc(C(C(=O)NC(C)(C)C)n2c(=O)c(-c3ccccc3)nc3ccccc32)cc1 (centres undefined)	none (no result: CRFBP-R2 agonist, IDE inh, IDE cell activ, CRFR2-BP antag, TPT1 inhibitor)
CCc1nc2ccc(C(=O)NCCC(C)C)cn2c1N(CCN(C)C)CC1CC1	none (no result: CRFBP-R2 agonist, IDE inh, IDE cell activ, CRFR2-BP antag, TPT1 inhibitor)
Cc1cc(C)nc(/N=C(\NC(=O)C(C)(C)C)Nc2ccccc2)n1	none
O=C1C2CCCN2C(c2ccccc2)N1c1ccc(Cl)cc1 (centres undefined)	Myeloid diff 2 active
CCc1ccccc1N1C(=O)C2CC(C)=C(C)CC2C1=O (centres undefined)	CRFR2-BP antag 50
COc1ccccc1CCNS(=O)(=O)CCNC(=O)c1ccc2c(c1)OCO2	none
CCOc1ccc(CNC(=O)CCC(=O)N2Cc3cccc(OC)c3Oc3ncccc32)cc1	CRFR2-BP antag 52
COc1ccc(-n2c(SCC(=O)Nc3ccccc3)nnc2-c2ccc(NS(=O)(=O)c3ccc(C)cc3)cc2)cc1	none
O=C(NC1CCS(=O)(=O)C1)c1cccc(Cl)c1 (centres undefined)	none
